The results in this text go back to PubChem BioAssay (Tox21).

Active and inactive are the calls of the source. The call rests on the fitted dose curve.
On the % scale 0 is the no-effect control and ±100 the full control effect; potency means the concentration at half of the fitted maximal effect.

Gonadotropin-releasing hormone receptor (Homo sapiens), sequence (P30968 whole entry, looked up): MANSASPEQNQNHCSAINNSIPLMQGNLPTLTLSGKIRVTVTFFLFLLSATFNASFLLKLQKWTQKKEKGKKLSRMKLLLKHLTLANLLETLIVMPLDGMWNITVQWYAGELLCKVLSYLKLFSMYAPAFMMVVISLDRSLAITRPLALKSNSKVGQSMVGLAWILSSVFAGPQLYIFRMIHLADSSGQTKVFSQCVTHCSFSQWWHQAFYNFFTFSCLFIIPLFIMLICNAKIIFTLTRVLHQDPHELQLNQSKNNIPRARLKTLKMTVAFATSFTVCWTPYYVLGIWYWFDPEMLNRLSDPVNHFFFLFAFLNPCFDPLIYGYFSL

This test concerns the target Gonadotropin-releasing hormone receptor (Homo sapiens) (UniProt P30968). Put plainly: Human gonadotropin-releasing hormone receptor (GnRHR) small molecule agonists, calcium flux assay in GnRHR-HEK293 cells (AID 1920063). Further: nearly all actives have a fitted effect of over 35% in size. The settings on record: calcium flux fluorescence, agonist mode; series mostly up to 57.6 µM; activity change: at the top concentration. An excerpt:
National Center for Advancing Translational Sciences [NCATS]
Division of Preclinical Innovation [DPI]
U.S. Environmental Protection Agency [EPA]
National Institutes of Environmental Health Sciences [NIEHS]
National Toxicology Program [NTP]
U.S. Food and Drug Administration [FDA]
Gonadotropin-releasing hormone receptor (GnRHR) is a G-protein-coupled receptor (GPCR) and acts (through phospholipase C) to increase intracellular inositol trisphosphate and then release intracellular calcium stores. Cell-based GnRHR-Hek293 calcium influx assay is using HEK293 cells that have been genetically engineered to express the human GnRHR, which activity can be measured by calcium signaling. A compound/drug can activate (agonist) GnRHR that can be monitored by levels of intracellular calcium.
GnRHR-HEK293 cells developed by Codex Corp contain human GnRHR reporter gene, which was stably integrated into HEK 293 cells. The compound activation can be detected by fluorescence intensity via calcium flux assay. This cell line has been used to screen the Tox21 10K compound library to identify GnRHR agonists.
GnRHR-Hek293 cells were dispensed at 1500cells/4uL/well in 1536-well black wall/clear bottom plates using a multidrop dispenser. After the assay plates were incubated at a 37 C/5% CO2 incubator for 18 hours, 4 uL of Calcium Dye Solution was added to each well. The plates were incubated at 37 C for 1 hour. For agonist mode, 23 nL of compounds dissolved in DMSO, positive controls or DMSO only was transferred to the assay plate by a pin tool station. The fluorescence intensity in the plates was measured using FDSS 7000EX kinetic plate reader with a filter set of Ex/Em=480/540 for 3 min at 1 sec intervals. Each test compound was measured at 15 concentrations and in triplicates.
On the technique in general: Calcium assays in cells follow changes in intracellular calcium, usually with a dye or a luminescent sensor.
For the molecule `CC(C)CNCC(C)C`, the “activity change” value is 1.34% (inactive).
Turning to `NC(=O)NNC(N)=O`, the “activity change” value is -0.326% (inactive).
On to `CC(=O)OC/C=C(\C)CC/C=C(\C)CCC=C(C)C`, for which the Potency entry was “inactive”.
`SCCSCCS`: the “activity change” value was 2.16% (inactive).
`CC(=O)c1cc2ccccc2s1`: the “activity change” value was -1.45% [at 26.4 µM, hits give high values] (inactive).
Still for that read-out and setting: in the case of `NC(=O)Cc1cccc2ccccc12` it was 1.82% (inactive); in that of `C=CCOC(=O)CCCCCCCC`, 0.581% (inactive); in that of `CC(=O)c1ccc2c(c1)CCCC2`, -0.974% (inactive).
Take `Nc1ccccc1N`: the Potency is 35.5 µM (active).
Consider `CN(C)c1ccc(C(=C2C=CC(=[N+](C)C)C=C2)c2ccc(N(C)C)cc2)cc1`, for which the Potency entry was “inactive”.
As to `CCC(=O)OCc1ccc(OC)cc1`, the “activity change” value was -1.66% (inactive).
Same read-out and setting: in the case of `CC(C)CC(=O)O` it was 1.2% (inactive); in that of `CCCOCCC`, 0.521% (inactive).
Regarding `CC1(C)[C@@H]2CC[C@]3(C2)[C@@H]1C(=O)CCC3(C)C`, the “activity change” value was 0.0271% (inactive).
With `COc1ccc(OC)c(C(O)CNC(=O)CN)c1` (stereo not given), the Potency result was “inactive”.
In the case of `CCc1c(Br)c(Br)c(Br)c(Br)c1Br`, the “activity change” value is -1.15% (inactive).
With `c1ccc(CNc2ncnc3c2ncn3C2CCCCO2)cc1` (stereo not given), the “activity change” value is -0.533% (inactive).
Consider `CCOCCOCCOCC`, for which the “activity change” value is 0.186% (inactive).
Turning to `CC(C)(C)C(=O)C1C(=O)c2ccccc2C1=O`, the “activity change” value was 18.8% (inactive).
Same read-out and setting: in the case of `O=C1NC2NC(=O)NC2N1` (stereo not given) it was -0.42% (inactive).
`COc1c2ccoc2cc2oc(=O)ccc12`: the Potency entry is “inactive”.
As for `CC(C)C(=O)O`, the “activity change” value is -0.365% (inactive).
For the molecule `COc1ccc(N=[N+]([O-])c2ccc(OC)cc2)cc1`, the “activity change” value was 4.82% (inactive).
With `O=S(=O)(O)CCN1CCN(CCO)CC1`, the “activity change” value was 0.147% (inactive).
On the same count and under the same terms, in the case of `CNC(=O)c1c(I)c(NC(C)=O)c(I)c(C(=O)O)c1I` it was -0.379% [at 26.4 µM, hits give high values] (inactive); in that of `COc1cc(C=O)ccc1OC(=O)C(C)C`, 0.931% (inactive).
Same read-out and setting: the same measure for `CC(C)N=C(N)/N=C(\N)Nc1ccc(Cl)cc1`: 0.145% [at 26.4 µM, hits give high values] (inactive).
Same read-out and setting: the same measure for `CC(=O)NC(Cc1ccccc1)C(=O)O` (stereo not given): -0.141% [at 26.4 µM, hits give high values] (inactive).
In the case of `C=C[C@H]1CN2CC[C@H]1C[C@@H]2[C@@H](O)c1ccnc2ccc(OC)cc12`, the Potency result is “inactive”.
Turning to `Cc1cc(N)no1`, the “activity change” value was -1.65% (inactive).
As for `C/C=C/C(=O)CCCC`, the “activity change” value was 2.88% (inactive).
In the case of `COC(/C=C(\C)CCC=C(C)C)OC`, the “activity change” value is 1.25% (inactive).
Still for that read-out and setting: the same measure for `Cc1ccc(S(=O)(=O)NC(=O)NC2CCCC2)cc1`: 0.0944% [at 26.4 µM, hits give high values] (inactive).
`CO[Si](CCCOCC1CO1)(OC)OC` (stereo not given): the Potency result is “inactive”.
The same measure, in the same setting: in the case of `CC(C)(C)c1ccc(O)c(O)c1` it was “inactive”.
For `COc1cc2c(Nc3ccc(Br)cc3F)ncnc2cc1OCC1CCN(C)CC1`, the “activity change” value was 0.105% [at 26.4 µM, hits give high values] (inactive).
For the molecule `CC(C)c1cccc(C(C)C)c1N`, the “activity change” value was -0.674% (inactive).
As to `O=C(OCCOCCO)c1ccccc1Nc1cccc(C(F)(F)F)c1`, the “activity change” value was 4.6% [at 26.4 µM, hits give high values] (inactive).
For `CO[Si](C)(C)OC`, the “activity change” value was 0.207% (inactive).
On the same count and under the same terms, in the case of `O=c1cccc[nH]1` it was -0.25% (inactive).
